Compounds without any hit were thinned out: in the full panel of roughly 83,000, 20% have a hit.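 48-hour exposure, single concentration, 96-well plates; percent growth endpoint where 0 means no net growth. Active: below 10.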 Calls of active or inactive are those of the source.
What follows are molecules tested on MDA-MB-468 breast (assay: NCI-60 one-dose screen, 48 h (100 = growth as untreated, 0 = no growth, -100 = all killed)). Settings: 10 µM unless noted.

| Compound | growth |
| --- | --- |
| CCCn1c(=S)sc2c(NNC(C)=O)nc(C)nc21 | 93.1% (inactive) |
| C=C1C(=O)O[C@H]2[C@H]1CC/C(CNC(=O)Cc1c[nH]c3ccccc13)=C\CC[C@@]1(C)O[C@@H]21 | -79.9% (active) |
| C=C1C(=O)O[C@H]2[C@H]1CC/C(Cn1cc(-c3ccc(F)cc3)nn1)=C\CC[C@@]1(C)O[C@@H]21 | -53.1% (active) |
| COC1C(O)CC(OC2CC(OC3CC(O[C@@H]4C(=O)c5c(cc6cc(OC7CC(OC8CC(O)C(O)C(C)O8)C(O)C(C)O7)c(C)c(O)c6c5O)CC4[C@H](OC)C(=O)O)OC(C)C3O)OC(C)C2O)OC1C (stereo partly specified) | 15.8% (inactive) |
| CNC1=C([N+](=O)[O-])C(c2ccccc2O)C(C#N)=C(c2cccs2)O1 (stereo unspecified) | 74.5% (inactive) |
| CCNC(=O)Oc1ccc(/C(=C(/C)c2ccc(OC)cc2)c2ccc(OCCN3CCCCCC3)cc2)cc1 | 38.3% (inactive) |
| O=C(/C=C/c1sc(Cl)nc1Cl)c1ccc(Br)cc1 | 63.2% (inactive) |
| O=c1[nH]c(-c2cccc(F)c2)cc2cc(F)ccc12 | 33.2% (inactive) |
| CC(C)(C)c1nn(-c2ccccc2)c2c1CC1(CN2Cc2ccc3c(c2)OCO3)C(=O)c2ccccc2C1=O | 111% (inactive) |
| CCOc1nc(-c2ccccc2)cc2c(O)c(C(=O)NC(C)C)[nH]c(=O)c12 | 101% (inactive) |
| O=C(c1ccccc1O)N1CCCC1 | 94.1% (inactive) |
| C=CC1(C)C(O[Si](C)(C)C(C)(C)C)CC2C3OC(=O)NC31c1cccc3c1[C@H](C(=O)N3C)C2(C)C (stereo partly specified) | 31.3% (inactive) |
| COc1cc(-c2nn(-c3ccc(NC(=O)Nc4ccc(Cl)c(Cl)c4)cc3)cc2-c2ccncc2)ccc1Cl | 30.4% (inactive) |
| COc1cc2ncnc(Oc3cccc(NC(=O)Nc4cc(C(C)(C)C(F)(F)F)on4)c3)c2cc1OC | 12.4% (inactive) |
| N#Cc1c(-c2ccccc2)nc2c(c(-c3ccccc3)nn2-c2ccccc2)c1-c1ccc(N2CCCCC2)cc1 | 93.7% (inactive) |
| CCOC(=O)c1ccc(N(C=O)CCC(=O)CCl)cc1 | 40.3% (inactive) |
| c1ccc(OCCC[P+](c2ccccc2)(c2ccccc2)c2ccccc2)cc1 | -7.95% (active) |
| CC1Cc2c(ncn3c(-c4ccc(F)cc4)nnc23)N(C)c2ccccc21 (stereo unspecified) | 66% (inactive) |
| CC(Cc1ccco1)C(=O)NC(N)=O (stereo unspecified) | 95.7% (inactive) |
| COc1cc2c(c(OC)c1OC)CCC(c1cccc(NC(=O)c3cccc(Br)c3)c1)O2 (stereo unspecified) | 75.2% (inactive) |
| CCCNC(=O)Oc1ccc(/C(=C(\C)c2ccccc2)c2ccc(OCCN3CCCCC3)cc2)cc1 | 73.6% (inactive) |
| CC1=C(NCCN2CCCC2)C(=O)c2c(OCc3cccc(Cl)c3)cccc2C1=O | 69.6% (inactive) |
| CCCNC(=S)N/N=C(\C)c1ccccn1 | -26.3% (active) |
| O=C1c2ccccc2CCC1(Br)Br | -42.2% (active) |
| COC(=O)c1cccc([N+](=O)[O-])c1 | 105% (inactive) |
| O=S(=O)(NCCCNc1nccc(-c2c(-c3cccc(F)c3)nc3occn23)n1)c1ccc(F)cc1 | 26.7% (inactive) |
